Results: article PMC4552634, “A New Set of Chemical Starting Points with Plasmodium falciparum Transmission-Blocking Potential for Antimalarial Drug Discovery” (PLoS ONE, 2015)
About 3,200 (25%) of roughly 13,000 compounds showed an effect of 50% or more. Some of the results follow.

What follows are molecules tested on P. falciparum stage V gametocytes. Conditions: 48 h, 5 µM; inhibitor.
Design: BacTiter-Glo ATP luminescence viability of purified stage V gametocytes in 384-well plates, per cent inhibition versus DMSO

| Compound | % Inhibition [%] |
| --- | --- |
| Cc1cccc(C(=O)Nc2ccc(N3CCCN(Cc4cccc(O)c4)CC3)cc2)c1 [TCMDC-134958] | -89.08 |
| CCOC(=O)c1cccc(NC(=O)Nc2cccc(-c3ncc(OCCCN)c4c3nc(-c3nonc3N)n4CC)c2)c1 [TCMDC-136205] | 109.2 |
| O=S(=O)(Nc1ccc2nccc(N3CCNCC3)c2c1)c1ccc2c(Cl)cccc2c1 [TCMDC-139383] | 15.64 |
| N/C(=N\c1ncccn1)Nc1cccc(Cc2ccccc2)n1 [TCMDC-138948] | -9.706 |
| O=C(NCC1CCN(Cc2ccc3c(c2)OCCO3)C1)c1cc(-c2ccccc2F)cs1.O=C(O)C(F)(F)F (stereo not shown) [TCMDC-134459] | 14.42 |
| Nc1nccc2ccc(-c3ccsc3)cc12 [TCMDC-133431] | 53.31 |
| O=C(NCCc1ccc(Cl)c(Cl)c1)[C@@H]1CCCN1C(=O)c1ccc(O)c(-c2ccc(Cl)c(Cl)c2)c1 [TCMDC-140871] | 35.67 |
| O=C(Nc1cccc(C(F)(F)F)c1)c1cccc(S(=O)(=O)NC2CCCN(CC3CCCCC3)C2)c1 (stereo not drawn) [TCMDC-132769] | -38.48 |
| O=C(Nc1ccccc1F)NC1CCN(c2ccnc(Nc3ccc(F)cc3)n2)CC1 [TCMDC-133632] | -30.06 |
| c1ccc(C(OCCC2CCN(Cc3cccnc3)CC2)c2ccccc2)cc1 [TCMDC-136045] | 0.3767 |
| Cc1nn(-c2ccccc2)c2nc(-c3ccccc3)cc(C(=O)N3CCOCC3)c12 [TCMDC-124527] | -18.66 |
| CCOc1ccc(NC(=O)c2cn3nc(-c4ccc(OCC)cc4)cc3nc2C2CCNCC2)cc1 [TCMDC-125277] | 105.9 |
| CCc1nc(N)nc(N)c1-c1ccc(F)c(F)c1 [TCMDC-137370] | 12.31 |
| Cc1ccc(Cc2cccc3nc(N)nc(N)c23)cc1 [TCMDC-137730] | -6.399 |
| NC1CCN(Cc2ccc(-c3ccc(-c4nc5ccccc5[nH]4)cc3)cc2)C1.O=C(O)C(F)(F)F (stereo not shown) [TCMDC-133868] | 102.2 |
| FC(F)(F)c1ccc2[nH]c(-c3ccc(-c4ccc(CNCC5CCCO5)cc4)cc3)nc2c1.O=C(O)C(F)(F)F (stereo not shown) [TCMDC-133096] | -14.34 |
| CN(C)CCNC(=O)c1cccc(-c2cnc3ccc(NCc4ccc(Cl)c(Cl)c4)nn23)c1 [TCMDC-136677] | 49.91 |
| Cn1cnc(CCNC(=O)c2ccc(-c3cccc(-c4nc5ccccc5[nH]4)c3)cc2)c1 [TCMDC-132495] | -19.92 |
| COCCNCc1ncsc1-c1ccc2c(Nc3ccc(Oc4ccccc4)cc3)ccnc2c1 [TCMDC-138440] | 7.654 |
| COc1ccc(Nc2nccc(N3CCC(NC(=O)C(C)c4ccc(Cl)cc4)C3)n2)cc1 (stereo not shown) [TCMDC-133612] | -10.01 |
| CCCC(C)NC(=O)C(N)Cc1cccc(I)c1 (stereo not drawn) [TCMDC-141272] | -22.86 |
| Cc1cccc2[nH]c(-c3cccc(-c4ccc(NC(=O)C(=O)c5cccn5C)cc4)c3)nc12 [TCMDC-136909] | 70.67 |
| CC(C)(C)OC(=O)C1CCCN(Cc2ccc(-c3cccc(-c4nc5ccccc5[nH]4)c3)cc2)C1.O=C(O)C(F)(F)F (stereo not shown) [TCMDC-132560] | 11.65 |
| Cc1cc2c(NC(=O)NC3CCN(CCc4ccccc4Cl)CC3)cccc2cn1 [TCMDC-141800] | -1.237 |
| COc1ccc(C(=O)NCc2ccc(N)nc2C)cc1Nc1ncc(-c2cccc(N(C)C)c2)cn1 [TCMDC-132420] | -21.32 |

| Compound | % Inhibition [%] |
| --- | --- |
| COc1ccc(C(=O)NCCCCN2CCC(c3ccc4c(c3OC)CCCC4)CC2)cc1-c1ccc(C(F)(F)F)cc1 [TCMDC-138700] | -81.5 |
| Cc1ccc(C(=O)Nc2ccnc(N(C)C3CCN(Cc4cccc(O)c4)CC3)c2)cn1 [TCMDC-134967] | -0.6383 |
| Cc1cc(F)ccc1[C@H]1C[C@H](N2CCOCC2)CCN1C(=O)N(C)[C@@H](C)c1cc(C(F)(F)F)cc(C(F)(F)F)c1 [TCMDC-138838] | 17.17 |
| Oc1ccc(CCNc2nc(NCc3cccc(OCc4cccc(F)c4)c3)nc(N3CCNCC3)n2)cc1 [TCMDC-133812] | -36.91 |
| N#Cc1ccc(N2CCN(Cc3cccc(-c4cccc(-c5nc6cc(C(F)(F)F)ccc6[nH]5)c4)c3)CC2)nc1.O=C(O)C(F)(F)F [TCMDC-133117] | -5.62 |
| CCc1cccc(NC(=O)c2ccc(CN3CCCN(CC4CCCCC4)CC3)cc2)c1 [TCMDC-136399] | -29.35 |
| Cc1cc(C)nc(-n2[nH]c(C)c(Cc3ccc(C(C)(C)C)cc3)c2=O)n1 [TCMDC-125382] | 16.36 |
| Cc1cc(=O)c(C2CCC(c3ccc(Cl)cc3)CC2)c(C)[nH]1 (stereo not shown) [TCMDC-138154] | 9.202 |
| O=C(CCCCCNC(=O)c1ccc(O)c(-c2ccc(Cl)c(Cl)c2)c1)NCCN1CCCC1 [TCMDC-140826] | -20.01 |
| COc1cc(Cc2c(C)nc3nc(N)nc(N)c3c2C)c(Br)c(OC)c1OC [TCMDC-137644] | 1.652 |
| CCCCNCc1cc(Cl)c2ccccc2c1O [TCMDC-137599] | 77.6 |
| Cc1ccccc1C1CCN(C2CCC(NC(=O)c3ccc(-c4cccs4)s3)CC2)CC1 (stereo not drawn) [TCMDC-134105] | -3.744 |
| S=C(NCCCCCN1CCC(c2c[nH]c3ccccc23)CC1)Nc1cc(Cl)cc(Cl)c1 [TCMDC-139171] | -46.2 |
| COc1cc(COc2c(C)nc(N)nc2N)cc(OC)c1OC [TCMDC-131346] | 7.837 |
| C=C(F)c1sc(CNCCCNc2nc3ccccc3[nH]2)c(C)c1Br [TCMDC-141307] | 13.46 |
| N/C(=N\c1cccc(Cc2ccc([N+](=O)[O-])cc2)n1)Nc1ccccc1 [TCMDC-138952] | 90.6 |
| Cc1cccc2nc(-c3ccc(-c4cccc(CNCC5CCCO5)c4)s3)[nH]c12.O=C(O)C(F)(F)F (stereo not shown) [TCMDC-133094] | 10.18 |
| COc1cccc(Cn2ccc3c4c(N)nc(N)nc4ccc32)c1 [TCMDC-137811] | 100 |
| CCN(CC)CCN(Cc1ccc(-c2ccc(C(F)(F)F)cc2)cc1)C(=O)Cn1c(/C=C/c2ccco2)nc(=O)c2ccccc21 [TCMDC-140939] | 82.58 |
| Cc1nc(N)nc(N)c1-c1ccc(Cl)cc1 [TCMDC-138984] | -0.9845 |
| CC1CCCN(Cc2cc(Cl)cc(Cl)c2O)C1 (stereo not shown) [TCMDC-125392] | 14.71 |
| NC(N)=NCC=C(c1ccccc1)c1ccccc1 [TCMDC-137566] | 51.32 |
| O=C(/C=C/c1cc(C(F)(F)F)ccc1F)N1CCC(CN2CCC(c3c[nH]c4ccccc34)CC2)CC1 [TCMDC-139857] | -24.43 |
| Cn1cc(C2CCN(CCCCNC(=O)c3ccc(-c4ccc(C(F)(F)F)cc4)c(CO)c3)CC2)c2ccccc21 [TCMDC-138748] | 65.02 |
